Many of the other results were omitted from the sample, so hits are more common in it than they were.
Pf Dd2 growth – inhibitors of Plasmodium falciparum Dd2 growth. P. falciparum Dd2 growth, SYBR Green, 72 h. Potency, µM (highest dose often 28.9 µM), for the others: top-dose activity, negative = inhibition, most hits filed as inhibitors. 120,000 tested, 4.3% active; active = well fitted inhibition curve with a large enough effect;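 note: plate controls were DMSO vehicle for no effect and reference drug for full effect; nearly all actives have a fitted effect of over 65% in size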
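Infected erythrocytes (Dd2, 0.3% parasitemia, 2.5% hematocrit final) are added to compound in RPMI-1640/Albumax II medium, grown 72 h at 37C in low oxygen, then lysed with saponin/Triton-X containing SYBR Green and read by fluorescence.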
The depositor's hits bear a star; i = inactive; [ ] = another dose, or the depositor's remark. Potency is the fitted concentration of half-maximal effect.

SMILES	Pf Dd2 growth
Cc1ccc(OCCN2CCC3(CC2)C(C(=O)O)CC(=O)N3C)c(C)c1 (centres undefined)	-14%
CC1(COCC2CC2)COc2ccc(C(=O)Nc3ccccc3)cc2N1 (centres undefined)	-2%[44.1 µM]
CCOC(=O)c1c(NC(=O)CS(=O)(=O)c2ccc(C)cc2)sc2c1CCCCC2	43%
CCNc1ncnc2sc3c(c12)CCN(Cc1ccncc1)C3	13µM*
Cc1ccc(C(=O)N2C(C(=O)NCC(C)C)COC23CCN(C(=O)c2cccc(Cl)c2)CC3)cc1 (centres undefined)	10µM*
COc1ccc(N2CC(C(=O)NCC3CC3)NC2=O)cc1 (centres undefined)	-13%[44.1 µM]
O=C1[C@@H]2CSC(c3ccc(C(F)(F)F)cc3)N2C(=O)N1c1ccccc1 (some centres undefined)	12%
C[C@@H](NC(=O)C1=C[C@@H](NC(=O)c2cccs2)[C@@H](O)[C@H](O)C1)C(N)=O	i
O=C(COc1ccc(F)cc1)N1CCCC(n2cc(-c3nc(C4CC4)no3)nn2)C1 (centres undefined)	-12%
COCCn1cnc2ccc(OCc3ccc(C(F)(F)F)cc3)nc2c1=O	-2%[44.1 µM]
COc1ccc(-c2cc(N3CCN(C(=O)c4ccc(C)nc4)CC3)n[nH]2)cc1	i
COc1cc(-c2nc3ncccn3c2Nc2ccc(C)cc2C)ccc1O	13µM*
O=C(Cc1cccc(F)c1)Nc1ccc2ncnc(N3CCCCC3)c2c1	-14%
CCn1cc(C(=O)N2CCOc3c(O)cc(-c4ccccc4C)cc3C2)cn1	13µM*
CC(C)N(C(=O)Cn1cc(S(=O)(=O)Cc2ccc(Cl)cc2)c2ccccc21)C(C)C	i[5.79 µM]
CC(C)CCNC(=O)c1cnc2n1CCN(Cc1cccs1)CC2	i
CN1CCC(N2CCN(C(=O)CCc3ccnc(N4CCOCC4)c3)CC2)CC1	-2%
Cc1noc(-c2cn(C3CCN(C(=O)c4ccccc4Cl)C3)nn2)n1 (centres undefined)	-9%
CCc1ccc(CNC(=O)c2nn(-c3ccc(OC)c(Cl)c3)c(=O)c3c2c2ccccc2n3C)cc1	9%[5.79 µM]
Cc1ccc(CN(Cc2ccco2)C(=O)COc2ccccc2C)cc1	i
COc1cccc(C(=O)N2CC3CC(C2)[C@H]2CCCC(=O)N2C3)c1 (some centres undefined)	-5%
CCCCCCOc1ccc(C2C(=O)N(C3CCCCC3)CC(=O)N2CCCC)cc1 (centres undefined)	8.9µM*
CCCN(C(=O)c1cc2ccc3cccnc3c2[nH]1)c1ccc(F)cc1	-19%
CS(=O)(=O)N1CCC(C2CCN(C(=O)Cc3ccc(F)cc3)C2)CC1 (centres undefined)	5%
Cc1cc(C)cc(NC(=O)N2CCCC(Cn3c(C)nc4cccnc43)C2)c1 (centres undefined)	-7%
SMILES	Pf Dd2 growth
O=C(NCc1cccs1)c1nc(-c2cccc(C(F)(F)F)c2)c2cnccn12	1.8µM*
CN(C)CCCNC(=O)C[C@H]1NC(=O)c2ccccc2NC1=O	4%
COc1ccccc1CN1CCc2ncc(C(=O)NCCC(C)C)n2CC1	-26%[44.1 µM]
O=C(NC1CCCC1)c1ccc(CSc2nc3cccnc3n2Cc2ccc(F)cc2)cc1	28%
O=c1[nH]c(C2CCCN(CC3CCCC3)C2)nc2ccc(F)cc12 (centres undefined)	2.2µM*
CN1CC(=O)N(C2CCNCC2)Cc2c(NC3CCCCC3O)ncnc21 (centres undefined)	-3%
Cc1ccc(NC(=O)Cn2c(=O)n(-c3ccccc3)c(=O)c3ccc(C(=O)NCc4ccc5c(c4)OCO5)cc32)cc1	-8%
O=C(O)CC1COCCN1C(=O)Cn1cnnn1 (centres undefined)	7%
COc1ccc(C(=O)N2CC[C@@H]3CN(c4cnccn4)[C@@H]3C2)c(OC)n1	-8%
CCOc1ccc(NC(=O)CC2C(=O)N(c3ccc(OC)cc3)C(=O)N2C2CCCCC2)cc1 (centres undefined)	9%
Cc1cc(C(=O)N[C@@H]2CN(c3ncccn3)C[C@H]2CO)c(C)o1	-12%
COc1ccccc1CN1CC[C@@H]2OCC(=O)N(Cc3c[nH]c4ccccc34)[C@H]2CC1	4.5µM*
O=C(CC(F)(F)F)N1CCC(N2C(=O)C(O)C23CCCCC3)CC1 (centres undefined)	-7%
Cc1ccc(-c2ccc3nnc(CNC(=O)c4ccn[nH]4)n3n2)cc1C	17%
COCCNC(=O)Cc1csc2nc(C)c(-c3cc(C)n(-c4ccccc4F)n3)c(=O)n12	-15%
COc1ccc2c(c1)nc1n2[C@@H](CNC(C)C)COC1	i
CCOC(=O)c1cnc2ccc(OCC)cc2c1Nc1cc(Cl)c(OC)cc1OC	49%
Cc1cccc(N2CCN(C(=O)C3CCN(S(=O)(=O)c4c(C)noc4/C=C/c4ccccc4F)CC3)CC2)c1C	i
Cc1cc(C)c2oc(-c3cccc(NC(=O)c4ccc(Br)o4)c3)nc2c1	41%
Cc1ccc(C)c(CN2CCC(CNC(=O)Nc3ccc(Br)cc3F)CC2)c1	8.9µM*
Cc1ccc(-c2nc3c(c(SCC(=O)N(C)c4ccccc4)n2)Cc2c(CO)cnc(C)c2O3)cc1	5.6µM*
